# Data: the supplement of paper PMC9694430
# Tested on: LOC_OS01G39600-cb002
# Assay: thermal shift delta Tm vs DMSO control; higher = stronger stabilization (binding)
# Details: 12.5 µM; protein concentration 2 µM
# How it was run: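 Heating from 25°C to 95°C at 0.05°C/s, fluorescence was recorded for 19.5 μl wells of 2 μM E. coli-expressed, purified rice kinase domain in 100 mM potassium phosphate pH 7.5, 150 mM NaCl, 10% glycerol and 5 × SYPRO Orange with compound in DMSO. Boltzmann fits gave melting temperatures for this differential scanning fluorimetry assay. The shift reported is the mean of three replicates against the DMSO-only protein.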
# 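Note: purified Escherichia coli-expressed rice kinase domain construct.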
row,Structure (SMILES),thermal shift delta Tm
1,C[C@H](CN(C)C)Oc1nc(Nc2cc3cccc(Cl)c3cn2)cnc1C#N,0.03 °C
2,CN1c2ccccc2C(=O)Nc2cnc(Nc3ccc(N4CCC(O)CC4)cc3)nc21,0.1 °C
3,CCNc1nc(Nc2cc(F)c(C(=O)N3CCOCC3)cc2OC)ncc1C(F)(F)F,0.15 °C
4,COc1cc2ncnc(Nc3ccc(Oc4ccccc4)cc3C)c2cc1OC,0.05 °C
5,O=C1NC(=O)/C(=C/c2cccc(C(F)(F)F)c2)S1,-0.09 °C
6,COc1ccc(C(=O)Nc2sc3c(c2C(N)=O)CCCC3)cc1OC,0.46 °C
7,C#Cc1cccc(Nc2ncnc3cc(OCCOC)c(OCCO)cc23)c1,2.63 °C
8,FC(F)(F)c1ccc(/C=C/c2nc(COc3ccc(CCCCn4ccnn4)cc3)co2)cc1 [Mubritinib (TAK 165)],-0.52 °C
9,CNC(=O)Nc1ccc(-c2nc(N3CC4CCC(C3)O4)c3cnn(C4CCC5(CC4)OCCO5)c3n2)cc1,-0.16 °C
10,CC(C)(C)NS(=O)(=O)c1cncc(-c2cc(F)c3nc(N)nn3c2)c1,0.65 °C
11,C[C@@H]1CN(CC(=O)Nc2ccc3c(c2)Cc2cccc(-c4cc(=O)cc(N5CCOCC5)o4)c2S3)C[C@H](C)O1,-0.34 °C
12,COCCOc1ccc2c(c1)ncn2-c1ccc2cccc(N3CCC(N)CC3)c2n1,2.09 °C
13,Cc1ccc(NC(=O)c2ccc(CN3CCN(C)CC3)cc2)cc1Nc1nc(-c2cccnc2)cs1 [Masitinib (AB1010)],-0.05 °C
14,Cn1cc(-c2cnn3c(N)c(Br)c([C@@H]4CCCNC4)nc23)cn1,0.31 °C
15,COc1ccc(-c2cc3c(C)nc(N)nc3n([C@H]3CC[C@H](OCCO)CC3)c2=O)cn1,0.34 °C
